EPAC2 antag: qHTS for Antagonist of cAMP-regulated guanine nucleotide exchange factor 2 (EPAC2): primary screen. Rap guanine nucleotide exchange factor 4 (Homo sapiens), Q8WZA2. EPAC2 GEF exchange of Rap1B-BODIPY-GDP, fluorescence. Potency, µM (doses to about 114 µM), for the others: at the highest dose activity, negative = inhibition, actives largely listed as inhibitors. actives 0.18% (n = 360,000); also: potency is read from the fitted curve at half-maximal effect; % is scaled to controls: 0 for no effect and ±100 for the full control effect; nearly all actives have a fitted effect of over 45% in size
Target sequence (Q8WZA2 whole entry, looked up): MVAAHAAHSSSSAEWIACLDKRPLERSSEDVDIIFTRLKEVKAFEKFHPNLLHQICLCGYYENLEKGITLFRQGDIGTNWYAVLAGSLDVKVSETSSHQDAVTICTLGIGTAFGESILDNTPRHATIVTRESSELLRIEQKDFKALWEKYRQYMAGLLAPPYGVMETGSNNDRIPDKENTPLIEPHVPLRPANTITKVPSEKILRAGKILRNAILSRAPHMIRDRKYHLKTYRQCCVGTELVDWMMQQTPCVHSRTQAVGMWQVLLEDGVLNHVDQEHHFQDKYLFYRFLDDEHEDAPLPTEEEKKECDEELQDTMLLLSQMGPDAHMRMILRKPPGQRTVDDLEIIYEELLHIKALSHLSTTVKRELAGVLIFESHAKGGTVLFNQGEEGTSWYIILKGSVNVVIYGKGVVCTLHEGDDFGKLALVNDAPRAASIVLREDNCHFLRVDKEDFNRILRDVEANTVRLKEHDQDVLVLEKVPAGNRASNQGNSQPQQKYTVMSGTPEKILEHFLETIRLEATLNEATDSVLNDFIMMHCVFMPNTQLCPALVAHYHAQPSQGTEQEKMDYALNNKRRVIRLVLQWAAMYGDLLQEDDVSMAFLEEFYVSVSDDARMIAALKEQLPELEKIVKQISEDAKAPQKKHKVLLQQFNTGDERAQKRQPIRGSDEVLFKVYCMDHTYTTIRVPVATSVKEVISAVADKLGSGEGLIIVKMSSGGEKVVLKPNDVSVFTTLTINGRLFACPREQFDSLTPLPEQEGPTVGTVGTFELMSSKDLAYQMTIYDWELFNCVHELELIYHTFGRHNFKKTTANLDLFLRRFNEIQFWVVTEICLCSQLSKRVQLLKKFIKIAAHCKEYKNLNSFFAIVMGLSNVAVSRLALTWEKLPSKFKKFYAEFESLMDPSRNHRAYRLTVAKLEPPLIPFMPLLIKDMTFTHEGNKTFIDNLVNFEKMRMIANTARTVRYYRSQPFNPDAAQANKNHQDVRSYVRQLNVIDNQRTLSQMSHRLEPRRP
KCNH2 WT inh: qHTS for Inhibitors of KCHN2 3.1: Wildtype qHTS | U2OS, BacMam KCNH2, thallium flux FluxOr; hits give low values | activity change, % at 1.84 µM | AID 720551, 2013 | actives 0.37% (n = 340,000) | Voltage-gated inwardly rectifying potassium channel KCNH2 (Homo sapiens), Q12809;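 active = maximum activity change below -70%; inconclusive = maximum activity change between -70% and -50%; inactive = maximum activity change above -50%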; also: % is scaled to controls: 0 for no effect and ±100 for the full control effect
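U2OS cells were transduced with wild-type KCNH2 virus (2.03 x 10^8 / mL) for 4 h at room temperature, then cultured overnight at 37 C. Thallium flux was read with FluxOr dye. Rate constants were normalized to DMSO controls.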
EPAC2 ag: qHTS for Agonist of cAMP-regulated guanine nucleotide exchange factor 4 (EPAC2): primary screen; Rap guanine nucleotide exchange factor 4 (Homo sapiens), Q8WZA2; EPAC2 activation, biochemical qHTS; response scale: 100% = 6.5 mM cAMP response; Potency, µM (titrated, usually from 154 µM), without a hit: at the highest dose activation, hits mostly activators; actives 0.079% (n = 360,000); also: potency is read from the fitted curve at half-maximal effect; nearly all actives have a fitted effect of over 50% in size
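Each well held 100 nM EPAC2, 250 nM RAP1B-BODIPY-GDP and 50 uM GDP. Fluorescence, read at 5-min intervals to 30 min, was referenced to a 6.5 mM cAMP positive control.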
EPAC1 antag: qHTS for Antagonist of cAMP-regulated guanine nucleotide exchange factor 3 (EPAC1): primary screen | Rap guanine nucleotide exchange factor 3 (Homo sapiens), O95398 | EPAC1 GEF assay, Rap1b-BODIPY-GDP exchange fluorescence | Potency, µM (top dose mostly 115 µM), for the others: at the top dose activity change, negative = inhibition, hits mostly inhibitors | actives 0.14% (n = 360,000);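 also: potency is read from the fitted curve at half-maximal effect; plate controls were vehicle for no effect and positive control for full effect; nearly all actives have a fitted effect of over 50% in size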
EPAC1 ag: qHTS for Agonist of cAMP-regulated guanine nucleotide exchange factor 3 (EPAC1): primary screen; Rap guanine nucleotide exchange factor 3 (Homo sapiens), O95398; EPAC1 agonist qHTS, biochemical assay; response scale: 100% = response to 6.5 mM cAMP; Potency, µM (top dose mostly 154 µM), without a hit: at the top dose activation, most hits filed as activators; actives 0.073% (n = 360,000); AID 720707, 2013; also: potency is read from the fitted curve at half-maximal effect; nearly all actives have a fitted effect of over 60% in size
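Nucleotide exchange assay: 100 nM EPAC1 with 250 nM Rap1B loaded with BODIPY-GDP and 50 uM GDP, room temperature. Fluorescence (480/540 nm) read every 5 min for 30 min; signal change normalized to 6.5 mM cAMP as full agonist.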
KCNH2 3.1 inh: qHTS for Inhibitors of KCHN2 3.1: Mutant qHTS | Potassium voltage-gated channel subfamily H member 2, brain isoform KCNH2 3.1 (human) | U2OS KCNH2 3.1, thallium flux FluxOr; hits give low values | actives 0.95% (n = 340,000) | activity change, % (tested at about 1.8 µM);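 active = maximum activity change below -70%; inconclusive = maximum activity change from -70% to -50%; inactive = maximum activity change above -50%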;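 also: thallium influx rate constant from kinetic fluorescence after stimulation buffer; % is scaled to controls: 0 for no effect and ±100 for the full control effect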
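U2OS cells transduced with KCNH2 3.1 mutant virus (1.77 x 10^8 /mL, 4 h), plated overnight at 37 C, loaded 45 min with FluxOr dye plus Red40 quencher. Thallium flux rate constant from kinetic reads after stimulation buffer, normalised to controls.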
Numbers without * were called inactive; u = inconclusive; x = not tested or not shown; ! = not confirmed by another sample; [ ] = another dose, or the depositor's remark. In the library only some 1.4% were active in any assay of this set; here they are far more common. Unless noted, calls follow the shape of the dose curve; as a rule, active = well fitted curve in the direction sought with a large enough effect; inconclusive = small, poorly fitted or top-dose-only effect, or another doubt; inactive = no such curve, though single readings can be large; an effect the other way counts as inactive or inconclusive.

SMILES	EPAC2 antag	KCNH2 WT inh	EPAC2 ag	EPAC1 antag	EPAC1 ag	KCNH2 3.1 inh
CCOc1ccc2c(c1)C(c1ccc(C)cc1)=NNC(c1ccc(OC)cc1)=N2	-10.3%	-39.9	19.5%	-24.1%	20.1%	-93.7*
C=CCN1C(=O)S/C(=C\c2ccc(N3CCOCC3)cc2C)C1=O	23.9%	-0.6	-37.8%	22.2%	-61.6%	10.0
COc1ccc(CN2CCOCCOCCN(Cc3ccc(OC)cc3)CCOCCOCC2)cc1	-3.2%	-11.6	1.7%	-0.9%	-9.3%	-73.8*
CC(=O)c1ccc(S(=O)(=O)N2CCN(c3ccnc4cc(Cl)ccc34)CC2)cc1	-6.0%	-122.6*	8.2%	-12.2%	3.0%	-97.5*
CC1CCN(CCCNC(=O)c2cc3sccc3n2C)CC1	3.3%	43.3	5.6%	9.7%	0.1%	4.8
Cc1ccc(OCC(=O)N2N=C(c3ccc(Cl)cc3)CC2c2ccco2)c([N+](=O)[O-])n1 (stereo not given)	-0.3%	-72.4*	-3.5%	-6.2%	1.3%	-91.0*
O=C(N/N=C\c1c(O)ccc2ccccc12)c1ccc(S(=O)(=O)N2CCCCC2)cc1	27.9%	-5.8	100µM*	-22.5%	0.9%	3.6
CCOC(=O)[C@]12CCCC=C1N(CCC1=CCCCC1)C(=O)[C@H](CC(=O)NCC1CCCCC1)C2	-7.5%	x	15.3%	-6.3%	3.9%	x
C[C@H](CO)N1C[C@H](C)[C@@H](CN(C)S(C)(=O)=O)Oc2ccc(NC(=O)CCC(F)(F)F)cc2C1=O	5.8%	-1.9	1.9%	14.5%	1.4%	19.5
CCOc1ccc2[nH]c(=O)c(CN(CCO)C(=O)c3ccc(Br)cc3)cc2c1	-7.3%	-5.7	-4.1%	2.5%	-0.4%	-139.6*
O=C1C=CC(=O)c2c(O)c(N3CCN(CCOCCO)CC3)c(Br)c(O)c21	-13.9%	2.7	-7.3%	44.7µM*	-8.5%	6.4
CC(C)Oc1ccc(NC(=O)Oc2ccccc2)cc1	3.1%	2.9	6.8%	10.7%	8.8%	-206.6*
CN(C)c1ccc(Cc2cc3c(O)ccc(O)c3cc(Cc3ccc(N(C)C)cc3)c2=O)cc1	-5.5%	6.5	10.2%	50.1µM*	9.4%	-0.4
Cn1c(SCc2cccc(F)c2)nnc1-c1ccncc1	8.0%	-8.9	-0.3%	10.1%	-2.2%	5.7
Cc1ccc(N(CC2=NCCN2)c2cccc(O)c2)cc1	7.7%	-30.7	-1.9%	-0.7%	-26.0%	-79.7*!
Cc1ccc(-c2nc3cc(C)c(Br)c(C)n3c2Cc2ccsc2)cc1	-1.5%	x	4.5%	-20.0%	7.5%	x
COc1ccc(/C=C2/SC(=S)N(NS(=O)(=O)c3ccccc3)C2=O)cc1	u	-31.3	6.9%	u	-8.8%	-10.0
COC(=O)c1ccc(Cn2cnc3c(cnn3-c3ccc(Cl)cc3)c2=O)o1	0.4%	-7.5	2.0%	-5.5%	8.1%	-74.7*
O=C1NC(=S)S/C1=C\C=C\c1ccc([N+](=O)[O-])o1	50.1µM*	-2.2	-11.5%	56.2µM*	0.0%	-1.6
CC(=O)c1ccc(S(=O)(=O)NCCOc2ccccc2)cc1	-4.2%	12.0	-1.8%	-2.1%	3.3%	9.4
C=CCNC(=O)c1c(CSc2ccc(F)cc2)noc1C(=O)NCCC	-1.4%	13.8	6.3%	-1.2%	-20.3%	13.7
C#CCOCCOCCOCCNc1nc(N2CCN(C(=O)Cn3cc(CC(C)O)nn3)CC2)nc(N2CCN(C(=O)[C@H](C)n3cc(CCCN=C(N)N)nn3)CC2)n1 (stereo not given in full)	-3.2%	0.4	7.9%	-14.3%	-13.7%	-146.8*
CCn1c(N2CCN(C(=O)Nc3ccc(F)cc3)CC2)nc2ccccc21	-1.4%	40.6	9.7%	u	2.0%	-3.5
N=c1n(Cc2ccccc2)c2ccccc2n1Cc1ccccc1	-6.4%	2.7	8.0%	-27.4%	-0.4%	-49.5
Cc1ccc(C(=O)N2CCN3C(=O)c4ccccc4C23c2ccc(Cl)cc2)cc1 (stereo not given)	12.8%	-14.4	16.0%	-14.6%	15.5%	-75.7*
SMILES	EPAC2 antag	KCNH2 WT inh	EPAC2 ag	EPAC1 antag	EPAC1 ag	KCNH2 3.1 inh
O=C(NC1CCCCC1)C1CCCN1S(=O)(=O)c1ccc(Cl)cc1 (stereo not given)	3.0%	-5.7	5.4%	-5.2%	5.3%	4.0
COc1ccc(N2CCN(CCNC(=O)Nc3ccc(Cl)cc3)CC2)cc1	3.8%	12.4	11.3%	3.7%	5.2%	-70.3*
COc1ccc(CCNC(=O)C(=O)N/N=C/c2cccs2)cc1OC	2.9%	10.9	13.6%	-6.0%	7.5%	2.8
CC(C)CN1CCC(=O)N([C@H](COc2ccccc2)c2ccccc2)CC1	-16.8%	-42.8	1.2%	-9.7%	-6.7%	-99.6*
CC(=O)NC(=S)Nc1ccc(N2CCOCC2)c(S(=O)(=O)Nc2cc(Cl)ccc2Cl)c1	-0.9%	u	17.9%	-19.2%	8.8%	-81.9*
Cc1cc(-n2cnc(-c3cn[nH]c3C)n2)no1	7.6%	-0.4	-6.6%	-19.4%	-8.7%	8.4
CSC1=NS(=O)(=O)c2c(C)nn(C)c2S1	1.3%	-0.3	1.9%	15.1%	-7.7%	27.1
CCOc1cc(/C=C(\CC(=O)O)c2nc3ccccc3s2)ccc1OCC(=O)Nc1cccc(C(F)(F)F)c1	-2.7%	-258.1*	-15.9%	1.6%	0.6%	-25.8
CCOC(=O)C1CCCN(CC(O)COc2ccccc2C(C)=O)C1 (stereo not given)	-7.5%	11.4	5.0%	-1.1%	13.8%	-2.2
O=C(CN1C(=O)C2C3C=CC(C3)C2C1=O)OCC(=O)c1ccc(Cl)c([N+](=O)[O-])c1 (stereo not given)	-5.3%	-9.2	6.7%	-15.0%	-10.1%	3.1
CCN1C(=O)N(S(=O)(=O)C(F)(F)F)[C@@H](c2ccccc2)C(C(=O)OC)=C1C	31.6µM*	-2.4	3.4%	-8.8%	-19.9%	7.0
N=c1n(CC(=O)c2ccc(Br)cc2)c2ccccc2n1Cc1ccccc1	5.7%	-1.8	-2.9%	11.2%	0.9%	-83.9*
COc1ccc(/C=N/NC(=O)c2[nH]c3ccc(Cl)cc3c2-c2ccccc2)c(C(=O)O)c1OC	3.1%	-4.1	-1.5%	-15.9%	-4.4%	8.1

From PubChem
